ALDH1A1 inh – blocks purified human ALDH1A1 activity; P00352; Purified ALDH1A1, NADH fluorescence, propionaldehyde substrate; Potency, µM (highest dose often 75.3 µM), inactives show at the top dose activity, negative = inhibition, usual class: inhibitors; hit rate 7.3% among 220,000; AID 1030; active = well fitted inhibition curve with a large enough effect, not every such curve was filed as active; inconclusive = small, poorly fitted or top-dose-only effect, or another doubt; inactive = no such curve, though single readings can be large or run the other way;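 also: potency is read from the fitted curve at half-maximal effect; plate controls were no enzyme wells and a reference inhibitor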
Target sequence (P00352 whole entry, looked up): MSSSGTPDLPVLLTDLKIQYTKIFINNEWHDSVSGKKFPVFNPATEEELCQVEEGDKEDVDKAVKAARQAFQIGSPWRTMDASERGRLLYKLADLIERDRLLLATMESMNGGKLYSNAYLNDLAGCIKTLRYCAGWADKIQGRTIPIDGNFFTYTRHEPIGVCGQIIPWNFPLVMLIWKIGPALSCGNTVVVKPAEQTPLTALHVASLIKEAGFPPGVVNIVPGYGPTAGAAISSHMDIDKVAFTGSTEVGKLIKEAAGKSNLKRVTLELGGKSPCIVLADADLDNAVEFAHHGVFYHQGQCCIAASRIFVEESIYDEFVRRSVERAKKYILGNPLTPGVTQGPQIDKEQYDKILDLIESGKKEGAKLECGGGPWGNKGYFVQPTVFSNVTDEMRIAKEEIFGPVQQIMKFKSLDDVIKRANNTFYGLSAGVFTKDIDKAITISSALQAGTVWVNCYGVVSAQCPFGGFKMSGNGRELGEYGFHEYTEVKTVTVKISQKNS
HttQ103 aggreg – mutant huntingtin aggregation inhibition; PC12 HttQ103-GFP aggregates, Acumen cytometry, 40 h; AID 1688; Potency, µM (doses to about 46.1 µM), for the others: at the top dose activity change, negative = inhibition, most hits filed as inhibitors; hit rate 1.1% among 220,000; also: potency is read from the fitted curve at half-maximal effect; % is scaled to controls: 0 for no effect and ±100 for the full control effect; nearly all actives have a fitted effect of over 60% in size
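Inducible Q103 Huntingtin exon 1–GFP PC12 line, 1500 cells/well in phenol red free DMEM with 5% equine and 5% calf serum. Tebufenozide 100 nM induced expression; compounds titrated; aggregates quantified by cytometry.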
IMPase Li inh – cell-permeable IMPase inhibitors with lithium potentiation | AID 1457 | Potency, µM (doses to about 59.4 µM), inactives show at the top dose activity, negative = IMPase inhibition, actives largely listed as inhibitors | hit rate 0.35% among 210,000 | CHO-M1 cells, IP1 TR-FRET (IP-One), carbachol + lithium;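 also: IP1 builds up when IMPase is blocked and the TR-FRET signal falls; potency is read from the fitted curve at half-maximal effect; plate controls were basal vehicle for no effect and high inhibitor control for full effect; nearly all actives have a fitted effect of over 50% in size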
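Lithium-sensitised IP1 accumulation assay; M1-expressing CHO cells treated 30 min at 37C with compound. Competitive antibody detection by time-resolved FRET followed a 10 min room-temperature lysis step.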
HTT ATP protect – cytoprotection in Huntington HTT-Q103 PC12 cell model; PC12 HTT-Q103 induced, cytoprotection, ATP luminescence, 40 h; Potency, µM (titrated, usually from 56.4 µM), inactives show cytoprotection (ATP increase), usual class: activators; hit rate 0.14% among 230,000; also: potency is read from the fitted curve at half-maximal effect; % of control where 0% means no effect; nearly all actives have a fitted effect of over 45% in size
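Compounds were screened for protection of PC12 cells against cell death after tebufenozide induction (100 nM final) of mutant Huntingtin exon 1 (Q103) fused to GFP.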
HPGD block – blocks human HPGD enzyme activity; Potency, µM, inactives show top-dose activity change, negative = inhibition, actives largely listed as inhibitors; purified HPGD, NADH fluorescence kinetic, PGE2 substrate; AID 894; hit rate 4.3% among 150,000; active = well fitted inhibition curve with a large enough effect, not every such curve was filed as active; inconclusive = small, poorly fitted or top-dose-only effect, or another doubt; inactive = no such curve, though single readings can be large or run the other way; also: potency is read from the fitted curve at half-maximal effect; % is scaled to controls: 0 for no effect and ±100 for the full control effect
Target sequence (P15428 whole entry, looked up): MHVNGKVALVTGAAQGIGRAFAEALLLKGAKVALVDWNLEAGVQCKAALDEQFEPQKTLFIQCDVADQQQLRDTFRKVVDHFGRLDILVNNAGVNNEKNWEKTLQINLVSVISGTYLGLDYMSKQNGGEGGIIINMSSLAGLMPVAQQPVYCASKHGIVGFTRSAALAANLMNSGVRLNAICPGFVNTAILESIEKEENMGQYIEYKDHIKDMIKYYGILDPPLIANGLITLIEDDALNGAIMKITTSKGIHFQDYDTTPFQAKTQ
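20 nM HPGD preincubated 15 min at room temperature with compound in 50 mM Tris-HCl pH 8, 0.01% Tween 20. Started with 1 mM NAD+ and 30 uM prostaglandin E2; NADH fluorescence (360/450 nm) read 5 times over 30-s intervals, last minus first.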
IMPase inh – membrane-permeable compound that blocks inositol monophosphatase. AID 901. inhibition (IP1 accumulation), % at 46.1 µM. 120,000 tested, under 10 active. CHO-M1 cells, IP1 accumulation, HTRF TR-FRET ratio. P97697; active = well fitted curve in the direction sought with a large enough effect in the signal ratio, not every such curve was filed as active; inconclusive = small, poorly fitted or top-dose-only effect, or a change in a side signal; inactive = no such curve, though single readings can be large or run the other way; the % refers to the signal ratio;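 also: cells stimulated with carbachol in lithium chloride buffer; plate controls were DMSO basal wells for no effect and reference inhibitor wells for full effect; higher means more IMPase inhibition seen as more IP1 and lower FRET ratio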
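CHO-M1, 2000 cells/well, cultured 16–30 h; cpd up to 46 uM; carbachol (50 uM solution, stimulation buffer w/ 50 mM LiCl, pH 7.4), 30 min 37C; IP-One TR-FRET, 10 min RT; Ex 320/Em 665, 620; Hill-fit AC50.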
* marks the source's active call; other numbers are inactive results; ? = inconclusive; / = not tested or not shown; [ ] = dose if it differs, or a comment. Compounds with a hit are over-represented: about 9.4% of the library has one in this group of screens. Unless noted, calls follow the shape of the dose curve; as a rule, active = well fitted curve in the direction sought with a large enough effect; inconclusive = small, poorly fitted or top-dose-only effect, or another doubt; inactive = no such curve, though single readings can be large; an effect the other way counts as inactive or inconclusive.

SMILES	ALDH1A1 inh	HttQ103 aggreg	IMPase Li inh	HTT ATP protect	HPGD block	IMPase inh
O=C(NC1CCCCC1)c1ccc(Cc2nc3ccccc3[nH]2)cc1	5%	/	/	/	-4%	/
COC(=O)c1cc(=O)n(Cc2ccco2)c(=Nc2ccc(F)c(Cl)c2)s1	3.5µM*	?	16%[38.3 µM]	-16%	-10%	16
Nc1nc(SCc2ccccc2[N+](=O)[O-])c2[nH]cnc2n1	7%[13.5 µM]	/	-2%	14%[10 µM]	-2%	/
CCOC(=O)N1CCc2c(sc(NC(=O)c3ccc(Cl)s3)c2C(N)=O)C1	19µM*	12%	10%	-4%	32µM*	12
CCOc1ccc(C(=O)C2CCN(CC(=O)Nc3ccccc3N3CCOCC3)CC2)cc1	25µM*	?	6%[38.3 µM]	-16%[10 µM]	-25%	15
O=C(NCCC1=CCCCC1)c1ccc(Br)o1	3.5µM*	5%	26%[38.3 µM]	-7%	-17%	0
O=[N+]([O-])c1cccc(N2Cc3ccccc3C2)c1	-7%	2%	7%	-20%	/	/
Cc1nc2cnc(OCc3ccccc3)nc2n(C)c1=O	-12%	/	-4%	8%	/	/
Cc1ccc2c(Br)cc(Br)c(O)c2n1	/	-27%	/	-47%	/	/
O=C(NC(=S)Nc1ccc(S(=O)(=O)N2CCCCCC2)cc1)c1cccs1	13µM*	10%	14%	15%[10 µM]	-15%	/
CN(C)c1ccc(-c2nc3ccccc3c(=O)[nH]2)cc1	/	-7%[9.22 µM]	/	-87%[10 µM]	/	/
O=c1c(O)c(-c2ccc(O)c(O)c2)oc2ccccc12	-15%	/	16%	17%[1.9 µM]	-16%	2
COc1ccc(S(=O)(=O)N2CCN(C(=O)c3c(C)nn(-c4ccccc4)c3Cl)CC2)cc1	32µM*	0%	30%[38.3 µM]	9%[10 µM]	-16%	9
CCOC(=O)c1c(NC(=O)CN2CCN(C(=O)c3ccco3)CC2)sc(C(N)=O)c1C	-3%	22%	1%	-16%	/	/
O=C(/C=C/c1ccccc1)Oc1ccccc1C(=S)N1CCOCC1	?	5%[9.22 µM]	8%	14%[10 µM]	/	/
O=C1NC2=C(C(=O)c3ccccc32)C(c2ccccc2)N1 (centres undefined)	16µM*	-5%	-14%[38.3 µM]	-6%	-24%	0
CCOC(=O)c1c(NC(=O)CSc2nnc(-c3ccco3)o2)sc(C)c1C	8.9µM*	6%	22%[38.3 µM]	6%	-22%	7
CN(CCc1ccc(Cl)c(Cl)c1)C[C@@H](O)COc1ccc(NS(C)(=O)=O)cc1	0%	/	24%	-40%[1.9 µM]	-2%	7
CC1CCCN(C(=O)CSc2cnc3ccccc3n2)C1 (centres undefined)	28µM*	20%	3.2µM*	9%	4.5µM*	?
S=c1[nH]nc(-c2ccccn2)n1/N=C/c1ccc(Br)s1	?	-12%	3%	1%[10 µM]	7.9µM*	16
COc1ccc(N2CCN(CCCNC(=O)Nc3ccccc3Cl)CC2)cc1	/	/	/	/	/	6
Cc1ccc(-n2c(N)c(C#N)c(-c3ccc(Cl)cc3)c(C#N)c2=O)cc1	?	-29%	28µM*	-2%	?	?
C=CCn1c(CCn2c3ccccc3c3ccccc32)n[nH]c1=S	?	?	7%	26%[10 µM]	?	/
O=[N+]([O-])c1ccc(-c2ccc(/C=N/O)o2)cc1	/	-3%[9.22 µM]	/	5%[10 µM]	/	/
COc1cccc(NC(=O)NC(C)C2CC3CCC2C3)c1 (centres undefined)	5µM*	8%[9.22 µM]	23%	-68%	/	/
SMILES	ALDH1A1 inh	HttQ103 aggreg	IMPase Li inh	HTT ATP protect	HPGD block	IMPase inh
C=CC[C@@H]1C=C[C@H](O/N=C(\C)CCN2CCc3nc(-c4ccccc4)c(-c4ccccc4)cc3C2)[C@H](CO)O1	15%[13.5 µM]	/	/	-9%[10 µM]	/	/
O=C(CSCCO)Nc1ccc(C2CCCCC2)cc1	7.1µM*	11%	-14%[38.3 µM]	-33%	4.5µM*	-9
CCc1nc2c(sc3nc4c(cc32)COC(C)(C)C4)c(=O)n1Cc1ccccc1	0.71µM*	-9%	-4%[38.3 µM]	-2%	?	7
O=C(NC(C(=O)c1ccccc1)N1CCCCCC1)c1ccco1 (centres undefined)	14µM*	8%	8%	-1%[10 µM]	-5%	-2
CCN(CC(=O)Nc1c(F)cccc1F)C(=O)Cc1ccccc1	0%	9%	3%	2%[10 µM]	/	/
Cc1ccc(/C=c2\sc3nc(-c4cccnc4)nn3c2=O)cc1	-3%	3%	4%[38.3 µM]	-3%	-12%	-3
O=c1c(CCc2ccccc2)nc2cnc(Nc3ccccc3)nc2n1C[C@H]1CCCO1	?	/	7%	-16%	/	/
O=CN1CCN(C[C@H](O)CN2CCCCC2)CC1	-8%[13.5 µM]	/	-1%	-14%[10 µM]	-4%	/
CC1CN(CCc2ccccc2)c2nc3c(c(=O)[nH]c(=O)n3C)n2C1 (centres undefined)	-14%	-1%	5%[38.3 µM]	-20%	-6%	-8
O=C(O)c1ccc(C(=O)O)c(C(=O)O)c1.[NH-][C@@H]1CCCC[C@@H]1[NH-].[Pt]	-8%[13.5 µM]	/	-18%	-9%[10 µM]	-7%	/
CCOc1ccc(NS(=O)(=O)c2ccc(C)c(C(=O)O)c2)cc1	9%	/	/	/	-3%	/
COc1ccc(C2SCCN2S(=O)(=O)c2ccc(NC(C)=O)cc2)cc1 (centres undefined)	-12%	2%	33%[38.3 µM]	8%	-13%	5
Cc1oc2nc(SCC(=O)N3CCCCC3)nc(N)c2c1C	?	-13%	2%	-21%[10 µM]	1.4µM*	/
CNC(=O)[C@@]1(C)C=C[C@@H](Cc2ccccc2)N1C(C)=O	-6%	/	-10%	8%	-14%	/
Cc1cc(C)cc(OC(C)C(=O)Nc2c(C(=O)c3ccccc3)oc3ccccc23)c1 (centres undefined)	/	/	/	/	/	18
CCOC(=O)c1cc2cc(CC(=O)c3ccc(OCC)cc3O)ccc2o1	13%	3%	21%[38.3 µM]	-7%	-10%	-2
Cc1ccc([S+](=O)([O-])N(c2ccccc2)[S+](=O)([O-])C(F)(F)F)cc1	6%	/	8%	-30%	-4%	/
O=C(CSc1nncs1)Nc1ccc(S(=O)(=O)N2CCCC2)cc1	1%	20%	0%	/	/	/
COc1ccc(C(=O)N=c2sc3ccccc3n2C)cc1OC	?	25%	3%	-53%	/	/
Cc1ccc(NC(=S)NCCC2=CCCCC2)cc1	-7%	13µM*	12%	-84%	/	/
COc1cc(C(=O)Nc2sc3c(c2C#N)CCCC3)c(Br)c(OC)c1OC	/	/	/	/	/	-9
C/C(=C1/SC(=S)N(CCC(=O)O)C1=O)c1ccc(O)cc1	?	6%	24%[38.3 µM]	-11%	18µM*	0
Brc1ccccc1OCCCN1CCCCCC1	?	5%[9.22 µM]	10%	2%[10 µM]	/	/

Assay outcomes from PubChem.
